In PubChem BioAssay (NCATS):

Target: Guanidinoacetate N-methyltransferase (Homo sapiens) (UniProt Q14353)
Experiment: Confirmatory Screen for Target Class Profiling of Small Molecule Inhibitors of Methyltransferases (AID 1745852); as to activity change, negative = inhibition: % is scaled to controls: 0 for no effect and ±100 for the full control effect
Settings: MTase-Glo luminescence, SAH detection, recombinant enzyme; at 57.3 µM (top of the series)

Row | SMILES | activity change, negative = inhibition [%]
1 | Nc1c(NC/C=C\COc2cc(CN3CCCCC3)ccn2)c(=O)c1=O | 2.26
2 | C=CC[N+]1([C@H]2C[C@H]3[C@@H]4CC[C@H]5C[C@H](OC(C)=O)[C@@H](N6CCCCC6)C[C@]5(C)[C@H]4CC[C@]3(C)[C@H]2OC(=O)CC)CCCCC1 | 0
3 | O=C1NC2CCCCN2C12CCN(CCCN1c3ccccc3CCc3ccc(Cl)cc31)CC2 (stereo not drawn) | 1.64
4 | CC(C)N(CCC(=O)c1ccc2ccccc2c1)Cc1ccccc1 | 9.33

Target: Nicotinamide N-methyltransferase (Homo sapiens) (UniProt P40261)
Experiment: as above
Settings: MTase-Glo luminescence, SAH detection, recombinant enzyme; measured here: NNMT max response; stronger effect = lower value

Sequence of Nicotinamide N-methyltransferase (Homo sapiens) (P40261 whole entry, looked up): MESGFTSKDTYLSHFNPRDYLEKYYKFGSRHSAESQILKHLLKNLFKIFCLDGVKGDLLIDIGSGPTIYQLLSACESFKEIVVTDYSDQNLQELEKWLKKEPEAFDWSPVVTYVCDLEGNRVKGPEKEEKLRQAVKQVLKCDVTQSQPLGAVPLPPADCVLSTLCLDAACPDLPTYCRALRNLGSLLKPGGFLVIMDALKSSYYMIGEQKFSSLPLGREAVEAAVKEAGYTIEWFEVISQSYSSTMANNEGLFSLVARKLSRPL

Row | SMILES | activity [%]
5 | Nc1c(NC/C=C\COc2cc(CN3CCCCC3)ccn2)c(=O)c1=O | -13.9
6 | C=CC[N+]1([C@H]2C[C@H]3[C@@H]4CC[C@H]5C[C@H](OC(C)=O)[C@@H](N6CCCCC6)C[C@]5(C)[C@H]4CC[C@]3(C)[C@H]2OC(=O)CC)CCCCC1 | -7.38
7 | O=C1NC2CCCCN2C12CCN(CCCN1c3ccccc3CCc3ccc(Cl)cc31)CC2 (stereo not drawn) | -29.7
8 | CC(C)N(CCC(=O)c1ccc2ccccc2c1)Cc1ccccc1 | -17.4
